# Experimental data as given in article PMC11062922 (Nature Chemical Biology, 2023).
# Where two headings read alike, the source gives them in different places.
# Tests used:
# AURKB = settings: read-out: apparent Kd, n = 1
# CDKL5 = settings: read-out: apparent Kd, n = 1
# [1] = compound concentrations:100 nM and 1000 nM (sheet 'Lestaurtinib' of Supplementary Table 1),run:Lestaurtinib_02438_R3,Plate:MR008
# [2] = compound concentrations:100 nM and 1000 nM (sheet 'Lestaurtinib' of Supplementary Table 1),run:Lestaurtinib_02443_R2,Plate:MR009
# [3] = compound concentrations:100 nM and 1000 nM (sheet 'Lestaurtinib' of Supplementary Table 1),run:Lestaurtinib_02473_R1,Plate:MR010
# [4] = compound concentrations:100 nM and 1000 nM (sheet 'Lestaurtinib' of Supplementary Table 1),run:Lestaurtinib_02487_R1,Plate:MR012
# [5] = compound concentrations:100 nM and 1000 nM (sheet 'Lestaurtinib' of Supplementary Table 1),run:Lestaurtinib_02487_R2,Plate:MR012
# [6] = compound concentrations:100 nM and 1000 nM (sheet 'Lestaurtinib' of Supplementary Table 1),run:Lestaurtinib_02566_R1,Plate:MR014
# [7] = compound concentrations:100 nM and 1000 nM (sheet 'Lestaurtinib' of Supplementary Table 1),run:Lestaurtinib_02572_R1,Plate:MR015
substance,measurement,setting,value
Lestaurtinib,potency estimated from few doses,AURKB; [1],161 nM
same,potency estimated from few doses,"AURKB; compound concentrations:100 nM and 1000 nM (sheet 'Lestaurtinib' of Supplementary Table 1),run:Lestaurtinib_02443_R1,Plate:MR009",193 nM
same,potency estimated from few doses,AURKB; [2],260 nM
same,potency estimated from few doses,AURKB; [3],144 nM
same,potency estimated from few doses,AURKB; [4],224 nM
same,potency estimated from few doses,AURKB; [5],219 nM
same,potency estimated from few doses,"AURKB; compound concentrations:100 nM and 1000 nM (sheet 'Lestaurtinib' of Supplementary Table 1),run:Lestaurtinib_02496_R2,Plate:MR013",115 nM
same,potency estimated from few doses,AURKB; [6],273 nM
same,potency estimated from few doses,"AURKB; compound concentrations:100 nM and 1000 nM (sheet 'Lestaurtinib' of Supplementary Table 1),run:Lestaurtinib_02566_R2,Plate:MR014",297 nM
same,potency estimated from few doses,AURKB; [7],271 nM
same,potency estimated from few doses,"AURKB; compound concentrations:100 nM and 1000 nM (sheet 'Lestaurtinib' of Supplementary Table 1),run:Lestaurtinib_02572_R3,Plate:MR015",151 nM
same,potency estimated from few doses,"AURKB; compound concentrations:100 nM and 1000 nM (sheet 'Lestaurtinib' of Supplementary Table 1),run:Lestaurtinib_02577_R1,Plate:MR016",239 nM
same,potency estimated from few doses,"AURKB; compound concentrations:100 nM and 1000 nM (sheet 'Lestaurtinib' of Supplementary Table 1),run:Lestaurtinib_02584_R1,Plate:MR017",236 nM
same,potency estimated from few doses,"AURKB; compound concentrations:100 nM and 1000 nM (sheet 'Lestaurtinib' of Supplementary Table 1),run:Lestaurtinib_02584_R2,Plate:MR017",271 nM
same,potency estimated from few doses,"AURKB; compound concentrations:100 nM and 1000 nM (sheet 'Lestaurtinib' of Supplementary Table 1),run:Lestaurtinib_02584_R3,Plate:MR017",237 nM
same,potency estimated from few doses,"AURKB; compound concentrations:100 nM and 1000 nM (sheet 'Lestaurtinib' of Supplementary Table 1),run:Lestaurtinib_02601_R2,Plate:MR018",240 nM
same,potency estimated from few doses,"AURKB; compound concentrations:100 nM and 1000 nM (sheet 'Lestaurtinib' of Supplementary Table 1),run:Lestaurtinib_02606_R1,Plate:MR019",271 nM
same,potency estimated from few doses,"AURKB; compound concentrations:100 nM and 1000 nM (sheet 'Lestaurtinib' of Supplementary Table 1),run:Lestaurtinib_02624_R1,Plate:MR020",259 nM
same,potency estimated from few doses,"AURKB; compound concentrations:100 nM and 1000 nM (sheet 'Lestaurtinib' of Supplementary Table 1),run:Lestaurtinib_02624_R2,Plate:MR020",278 nM
same,potency estimated from few doses,"AURKB; compound concentrations:100 nM and 1000 nM (sheet 'Lestaurtinib' of Supplementary Table 1),run:Lestaurtinib_02624_R3,Plate:MR020",260 nM
same,potency estimated from few doses,"AURKB; compound concentrations:100 nM and 1000 nM (sheet 'Lestaurtinib' of Supplementary Table 1),run:Lestaurtinib_02724_R1,Plate:MR021",414 nM
same,potency estimated from few doses,"AURKB; compound concentrations:100 nM and 1000 nM (sheet 'Lestaurtinib' of Supplementary Table 1),run:Lestaurtinib_02724_R2,Plate:MR021",253 nM
same,potency estimated from few doses,"AURKB; compound concentrations:100 nM and 1000 nM (sheet 'Lestaurtinib' of Supplementary Table 1),run:Lestaurtinib_02724_R3,Plate:MR021",80.5 nM
same,potency estimated from few doses,"AURKB; compound concentrations:100 nM and 1000 nM (sheet 'Lestaurtinib' of Supplementary Table 1),run:Lestaurtinib_02741_R1,Plate:MR023",289 nM
same,potency estimated from few doses,"AURKB; compound concentrations:100 nM and 1000 nM (sheet 'Lestaurtinib' of Supplementary Table 1),run:Lestaurtinib_02741_R2,Plate:MR023",259 nM
same,potency estimated from few doses,"AURKB; compound concentrations:100 nM and 1000 nM (sheet 'Lestaurtinib' of Supplementary Table 1),run:Lestaurtinib_02748_R1,Plate:MR024",229 nM
same,potency estimated from few doses,"AURKB; compound concentrations:100 nM and 1000 nM (sheet 'Lestaurtinib' of Supplementary Table 1),run:Lestaurtinib_02748_R2,Plate:MR024",286 nM
same,potency estimated from few doses,"AURKB; compound concentrations:100 nM and 1000 nM (sheet 'Lestaurtinib' of Supplementary Table 1),run:Lestaurtinib_02752_R1,Plate:MR025",290 nM
same,potency estimated from few doses,"AURKB; compound concentrations:100 nM and 1000 nM (sheet 'Lestaurtinib' of Supplementary Table 1),run:Lestaurtinib_02765_R1,Plate:MR026",275 nM
same,potency estimated from few doses,"AURKB; compound concentrations:100 nM and 1000 nM (sheet 'Lestaurtinib' of Supplementary Table 1),run:Lestaurtinib_02765_R3,Plate:MR026",350 nM
same,potency estimated from few doses,"AURKB; compound concentrations:100 nM and 1000 nM (sheet 'Lestaurtinib' of Supplementary Table 1),run:Lestaurtinib_02766_R2,Plate:MR027",95.3 nM
same,potency estimated from few doses,"AURKB; compound concentrations:100 nM and 1000 nM (sheet 'Lestaurtinib' of Supplementary Table 1),run:Lestaurtinib_02768_R1,Plate:MR028",151 nM
same,potency estimated from few doses,"AURKB; compound concentrations:100 nM and 1000 nM (sheet 'Lestaurtinib' of Supplementary Table 1),run:Lestaurtinib_02768_R2,Plate:MR028",146 nM
same,potency estimated from few doses,"AURKB; compound concentrations:100 nM and 1000 nM (sheet 'Lestaurtinib' of Supplementary Table 1),run:Lestaurtinib_02768_R3,Plate:MR028",169 nM
same,potency estimated from few doses,"AURKB; compound concentrations:100 nM and 1000 nM (sheet 'Lestaurtinib' of Supplementary Table 1),run:Lestaurtinib_02795_R2,Plate:MR022",132 nM
same,potency estimated from few doses,"AURKB; compound concentrations:100 nM and 1000 nM (sheet 'Lestaurtinib' of Supplementary Table 1),run:Lestaurtinib_02795_R3,Plate:MR022",269 nM
same,potency estimated from few doses,"AURKB; compound concentrations:100 nM and 1000 nM (sheet 'Lestaurtinib' of Supplementary Table 1),run:Lestaurtinib_02802_R2,Plate:MR029",144 nM
same,potency estimated from few doses,"AURKB; compound concentrations:100 nM and 1000 nM (sheet 'Lestaurtinib' of Supplementary Table 1),run:Lestaurtinib_02802_R3,Plate:MR029",83.6 nM
same,potency estimated from few doses,"AURKB; compound concentrations:100 nM and 1000 nM (sheet 'Lestaurtinib' of Supplementary Table 1),run:Lestaurtinib_02896_R3,Plate:MR030",218 nM
same,potency estimated from few doses,"AURKB; compound concentrations:100 nM and 1000 nM (sheet 'Lestaurtinib' of Supplementary Table 1),run:Lestaurtinib_03172_R1,Plate:MR031",146 nM
same,potency estimated from few doses,"AURKB; compound concentrations:100 nM and 1000 nM (sheet 'Lestaurtinib' of Supplementary Table 1),run:Lestaurtinib_03172_R3,Plate:MR031",290 nM
same,potency estimated from few doses,"AURKB; compound concentrations:100 nM and 1000 nM (sheet 'Lestaurtinib' of Supplementary Table 1),run:Lestaurtinib_03252_R2,Plate:MR032",136 nM
same,potency estimated from few doses,"AURKB; compound concentrations:100 nM and 1000 nM (sheet 'Lestaurtinib' of Supplementary Table 1),run:Lestaurtinib_03260_R2,Plate:MR033",243 nM
same,potency estimated from few doses,"CDKL5; compound concentrations:100 nM and 1000 nM (sheet 'Lestaurtinib' of Supplementary Table 1),run:Lestaurtinib_02339_R1,Plate:MR001",72.5 nM
same,potency estimated from few doses,"CDKL5; compound concentrations:100 nM and 1000 nM (sheet 'Lestaurtinib' of Supplementary Table 1),run:Lestaurtinib_02339_R2,Plate:MR001",37.7 nM
same,potency estimated from few doses,"CDKL5; compound concentrations:100 nM and 1000 nM (sheet 'Lestaurtinib' of Supplementary Table 1),run:Lestaurtinib_02364_R1,Plate:MR002",5.84 nM
same,potency estimated from few doses,"CDKL5; compound concentrations:100 nM and 1000 nM (sheet 'Lestaurtinib' of Supplementary Table 1),run:Lestaurtinib_02364_R3,Plate:MR002",158 nM
same,potency estimated from few doses,"CDKL5; compound concentrations:100 nM and 1000 nM (sheet 'Lestaurtinib' of Supplementary Table 1),run:Lestaurtinib_02367_R2,Plate:MR003",373 nM
same,potency estimated from few doses,"CDKL5; compound concentrations:100 nM and 1000 nM (sheet 'Lestaurtinib' of Supplementary Table 1),run:Lestaurtinib_02367_R3,Plate:MR003",37.9 nM
same,potency estimated from few doses,"CDKL5; compound concentrations:100 nM and 1000 nM (sheet 'Lestaurtinib' of Supplementary Table 1),run:Lestaurtinib_02381_R1,Plate:MR004",135 nM
same,potency estimated from few doses,"CDKL5; compound concentrations:100 nM and 1000 nM (sheet 'Lestaurtinib' of Supplementary Table 1),run:Lestaurtinib_02381_R2,Plate:MR004",149 nM
same,potency estimated from few doses,"CDKL5; compound concentrations:100 nM and 1000 nM (sheet 'Lestaurtinib' of Supplementary Table 1),run:Lestaurtinib_02381_R3,Plate:MR004",269 nM
same,potency estimated from few doses,"CDKL5; compound concentrations:100 nM and 1000 nM (sheet 'Lestaurtinib' of Supplementary Table 1),run:Lestaurtinib_02407_R1,Plate:MR005",43.6 nM
same,potency estimated from few doses,"CDKL5; compound concentrations:100 nM and 1000 nM (sheet 'Lestaurtinib' of Supplementary Table 1),run:Lestaurtinib_02407_R2,Plate:MR005",167 nM
same,potency estimated from few doses,"CDKL5; compound concentrations:100 nM and 1000 nM (sheet 'Lestaurtinib' of Supplementary Table 1),run:Lestaurtinib_02437_R1,Plate:MR007",32 nM
same,potency estimated from few doses,"CDKL5; compound concentrations:100 nM and 1000 nM (sheet 'Lestaurtinib' of Supplementary Table 1),run:Lestaurtinib_02437_R2,Plate:MR007",113 nM
same,potency estimated from few doses,"CDKL5; compound concentrations:100 nM and 1000 nM (sheet 'Lestaurtinib' of Supplementary Table 1),run:Lestaurtinib_02437_R3,Plate:MR007",2.19 nM
same,potency estimated from few doses,"CDKL5; compound concentrations:100 nM and 1000 nM (sheet 'Lestaurtinib' of Supplementary Table 1),run:Lestaurtinib_02438_R1,Plate:MR008",8.7 nM
same,potency estimated from few doses,"CDKL5; compound concentrations:100 nM and 1000 nM (sheet 'Lestaurtinib' of Supplementary Table 1),run:Lestaurtinib_02438_R2,Plate:MR008",181 nM
same,potency estimated from few doses,CDKL5; [1],176 nM
same,potency estimated from few doses,CDKL5; [2],27.1 nM
same,potency estimated from few doses,"CDKL5; compound concentrations:100 nM and 1000 nM (sheet 'Lestaurtinib' of Supplementary Table 1),run:Lestaurtinib_02443_R3,Plate:MR009",41.7 nM
same,potency estimated from few doses,CDKL5; [3],70.4 nM
same,potency estimated from few doses,"CDKL5; compound concentrations:100 nM and 1000 nM (sheet 'Lestaurtinib' of Supplementary Table 1),run:Lestaurtinib_02473_R3,Plate:MR010",212 nM
same,potency estimated from few doses,"CDKL5; compound concentrations:100 nM and 1000 nM (sheet 'Lestaurtinib' of Supplementary Table 1),run:Lestaurtinib_02482_R1,Plate:MR011",33.6 nM
same,potency estimated from few doses,"CDKL5; compound concentrations:100 nM and 1000 nM (sheet 'Lestaurtinib' of Supplementary Table 1),run:Lestaurtinib_02482_R2,Plate:MR011",27.4 nM
same,potency estimated from few doses,CDKL5; [4],190 nM
same,potency estimated from few doses,CDKL5; [5],449 nM
same,potency estimated from few doses,"CDKL5; compound concentrations:100 nM and 1000 nM (sheet 'Lestaurtinib' of Supplementary Table 1),run:Lestaurtinib_02496_R1,Plate:MR013",14.9 nM
same,potency estimated from few doses,CDKL5; [6],298 nM
same,potency estimated from few doses,"CDKL5; compound concentrations:100 nM and 1000 nM (sheet 'Lestaurtinib' of Supplementary Table 1),run:Lestaurtinib_02566_R3,Plate:MR014",21.2 nM
same,potency estimated from few doses,CDKL5; [7],389 nM
